{"source": "paper PMC7862700", "about": "“An all-to-all approach to the identification of sequence-specific readers for epigenetic DNA modifications on cytosine”", "test_in_all_cases": "DAPPL (digital affinity profiling via proximity ligation, sequencing); 10 mM Tris-HCl pH 7.5, 50 mM NaCl, 1 mM DTT, 4% glycerol, room temperature, 30 min; GST-TFs on glutathione beads, 16-mer random dsDNA library, 0.1% formaldehyde crosslink after washing; high values mean tight binding", "settings_in_all_cases": "protein: recombinant; tags: N-terminal GST; dsDNA, one strand shown", "key": {"FLI1": {"target": "T1, FLI1 (Homo sapiens, UniProt Q01543 1-452)", "T1 sequence": "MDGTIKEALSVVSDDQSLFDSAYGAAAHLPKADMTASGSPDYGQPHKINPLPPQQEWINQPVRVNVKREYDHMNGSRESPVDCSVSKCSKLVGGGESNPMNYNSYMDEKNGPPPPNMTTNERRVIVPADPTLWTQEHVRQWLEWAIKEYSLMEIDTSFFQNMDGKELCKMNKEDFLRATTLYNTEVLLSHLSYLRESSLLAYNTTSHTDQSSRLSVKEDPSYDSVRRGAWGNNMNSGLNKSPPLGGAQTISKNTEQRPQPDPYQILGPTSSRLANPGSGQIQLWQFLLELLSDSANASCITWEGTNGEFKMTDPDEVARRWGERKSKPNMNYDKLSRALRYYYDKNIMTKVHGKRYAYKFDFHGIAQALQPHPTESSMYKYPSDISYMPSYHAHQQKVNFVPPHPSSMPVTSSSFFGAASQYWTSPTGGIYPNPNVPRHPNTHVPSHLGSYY", "method_in_brief": "(§1)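 Human transcription factors carrying a GST fusion were produced in yeast, bound to glutathione beads, tagged with DNA barcodes and pooled together with a tag-only sample. Each pool was held with 200 nmole of a random double-stranded 16-mer DNA library in Tris/NaCl/DTT/glycerol buffer for 30 min at room temperature, then washed, crosslinked in 0.1% formaldehyde, proximity-ligated with BsaI/T4 ligase (1 h, 37 °C), PCR-amplified and sequenced on an Illumina NextSeq500. Binding signal is the read frequency of each hexamer for a given factor divided by its frequency in the tag-only sample.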"}, "ELK1": {"target": "T2, ELK1 (Homo sapiens, UniProt P19419 1-428)", "T2 sequence": "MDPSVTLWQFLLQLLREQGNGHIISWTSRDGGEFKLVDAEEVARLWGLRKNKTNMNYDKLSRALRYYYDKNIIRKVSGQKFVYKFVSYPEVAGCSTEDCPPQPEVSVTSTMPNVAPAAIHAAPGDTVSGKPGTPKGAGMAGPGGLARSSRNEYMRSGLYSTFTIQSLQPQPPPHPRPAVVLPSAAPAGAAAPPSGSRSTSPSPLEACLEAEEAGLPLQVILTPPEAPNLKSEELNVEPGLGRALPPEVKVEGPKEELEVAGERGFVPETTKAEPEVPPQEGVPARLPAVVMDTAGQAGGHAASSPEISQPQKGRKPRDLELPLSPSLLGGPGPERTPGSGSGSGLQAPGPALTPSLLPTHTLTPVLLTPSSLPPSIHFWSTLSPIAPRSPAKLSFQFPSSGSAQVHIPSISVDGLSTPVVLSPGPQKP", "method_in_brief": "as §1"}, "GABPA": {"target": "T3, GABPA (Homo sapiens, UniProt Q06546 1-454)", "T3 sequence": "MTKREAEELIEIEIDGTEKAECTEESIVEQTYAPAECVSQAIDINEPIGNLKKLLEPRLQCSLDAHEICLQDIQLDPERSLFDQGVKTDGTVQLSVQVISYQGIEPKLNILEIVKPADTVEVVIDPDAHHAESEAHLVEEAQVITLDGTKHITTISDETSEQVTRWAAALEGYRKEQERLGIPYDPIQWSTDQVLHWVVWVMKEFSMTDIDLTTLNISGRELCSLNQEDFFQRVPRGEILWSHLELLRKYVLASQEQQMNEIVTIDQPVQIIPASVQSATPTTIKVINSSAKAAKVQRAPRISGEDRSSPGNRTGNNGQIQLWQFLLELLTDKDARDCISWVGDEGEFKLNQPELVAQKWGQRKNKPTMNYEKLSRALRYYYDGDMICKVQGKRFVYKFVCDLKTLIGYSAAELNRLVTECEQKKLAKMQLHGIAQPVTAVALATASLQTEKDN", "method_in_brief": "as §1"}, "ELF1": {"target": "ELF1 (Homo sapiens, UniProt P32519 1-619)", "sequence (P32519 whole entry)": "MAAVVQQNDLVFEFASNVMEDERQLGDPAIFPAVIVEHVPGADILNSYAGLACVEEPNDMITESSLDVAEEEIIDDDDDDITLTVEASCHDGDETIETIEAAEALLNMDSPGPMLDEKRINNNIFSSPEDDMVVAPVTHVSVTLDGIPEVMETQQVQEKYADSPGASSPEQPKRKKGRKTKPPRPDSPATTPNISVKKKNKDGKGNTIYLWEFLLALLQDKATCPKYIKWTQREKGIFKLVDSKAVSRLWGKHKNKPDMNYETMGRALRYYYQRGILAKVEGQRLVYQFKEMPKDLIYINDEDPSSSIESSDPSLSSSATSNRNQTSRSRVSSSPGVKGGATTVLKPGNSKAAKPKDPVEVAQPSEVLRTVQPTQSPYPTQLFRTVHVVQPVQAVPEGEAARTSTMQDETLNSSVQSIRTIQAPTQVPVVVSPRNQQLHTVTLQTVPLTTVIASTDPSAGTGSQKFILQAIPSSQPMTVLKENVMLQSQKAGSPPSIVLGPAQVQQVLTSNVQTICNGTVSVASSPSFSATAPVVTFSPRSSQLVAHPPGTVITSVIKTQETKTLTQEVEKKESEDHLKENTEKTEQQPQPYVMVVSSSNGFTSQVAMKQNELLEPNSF", "method_in_brief": "as §1"}, "SPI1": {"target": "SPI1 (Homo sapiens, UniProt P17947 1-270)", "method_in_brief": "as §1"}, "SPIB": {"target": "SPIB (Homo sapiens, UniProt Q01892 1-262)", "sequence (Q01892 whole entry)": "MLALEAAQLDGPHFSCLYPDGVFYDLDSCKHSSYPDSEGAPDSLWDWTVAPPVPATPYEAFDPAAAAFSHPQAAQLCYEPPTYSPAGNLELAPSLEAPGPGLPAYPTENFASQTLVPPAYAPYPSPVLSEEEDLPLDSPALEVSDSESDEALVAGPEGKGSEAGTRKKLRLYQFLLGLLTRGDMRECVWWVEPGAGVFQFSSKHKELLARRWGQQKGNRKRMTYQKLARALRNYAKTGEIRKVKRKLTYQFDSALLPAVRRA", "method_in_brief": "as §1"}, "ELK3": {"target": "T4, ELK3 (Homo sapiens, UniProt P41970 1-407)", "T4 sequence": "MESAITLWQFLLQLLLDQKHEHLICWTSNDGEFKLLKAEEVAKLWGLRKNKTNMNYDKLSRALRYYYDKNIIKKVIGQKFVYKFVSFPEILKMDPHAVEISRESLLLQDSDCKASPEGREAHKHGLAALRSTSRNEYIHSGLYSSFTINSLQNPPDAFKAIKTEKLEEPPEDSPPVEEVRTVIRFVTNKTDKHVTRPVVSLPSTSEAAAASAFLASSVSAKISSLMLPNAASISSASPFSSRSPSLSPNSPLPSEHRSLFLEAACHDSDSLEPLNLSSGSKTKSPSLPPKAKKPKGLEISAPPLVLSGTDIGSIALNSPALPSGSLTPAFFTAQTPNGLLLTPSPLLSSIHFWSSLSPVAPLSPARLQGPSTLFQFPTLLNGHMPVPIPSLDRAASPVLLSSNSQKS", "method_in_brief": "as §1"}, "FEV": {"target": "T5, FEV (Homo sapiens, UniProt Q99581 1-238)", "T5 sequence": "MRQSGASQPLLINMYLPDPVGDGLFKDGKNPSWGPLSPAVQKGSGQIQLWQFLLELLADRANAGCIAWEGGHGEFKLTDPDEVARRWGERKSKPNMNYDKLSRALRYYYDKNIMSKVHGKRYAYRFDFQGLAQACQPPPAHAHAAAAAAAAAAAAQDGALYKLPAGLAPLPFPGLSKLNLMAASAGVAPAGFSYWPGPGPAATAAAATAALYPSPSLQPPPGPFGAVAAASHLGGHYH", "method_in_brief": "as §1"}, "ETV5": {"target": "ETV5 (Homo sapiens, UniProt P41161 1-510)", "sequence (P41161 whole entry)": "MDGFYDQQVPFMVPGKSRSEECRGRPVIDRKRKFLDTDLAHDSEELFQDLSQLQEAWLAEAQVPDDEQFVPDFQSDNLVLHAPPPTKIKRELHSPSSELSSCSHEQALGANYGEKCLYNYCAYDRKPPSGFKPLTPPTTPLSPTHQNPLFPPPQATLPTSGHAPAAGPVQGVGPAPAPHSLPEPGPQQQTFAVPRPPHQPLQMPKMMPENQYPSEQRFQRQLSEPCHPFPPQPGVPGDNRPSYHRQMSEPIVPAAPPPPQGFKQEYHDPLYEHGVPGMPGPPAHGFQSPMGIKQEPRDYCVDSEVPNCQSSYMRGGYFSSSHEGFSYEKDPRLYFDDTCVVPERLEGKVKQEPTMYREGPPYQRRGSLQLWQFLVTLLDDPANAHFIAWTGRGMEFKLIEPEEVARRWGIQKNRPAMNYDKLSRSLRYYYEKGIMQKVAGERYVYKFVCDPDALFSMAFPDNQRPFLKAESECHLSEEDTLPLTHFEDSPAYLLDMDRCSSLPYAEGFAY", "method_in_brief": "as §1"}, "ELF4": {"target": "ELF4 (Homo sapiens, UniProt Q99607 1-663)", "sequence (Q99607 whole entry)": "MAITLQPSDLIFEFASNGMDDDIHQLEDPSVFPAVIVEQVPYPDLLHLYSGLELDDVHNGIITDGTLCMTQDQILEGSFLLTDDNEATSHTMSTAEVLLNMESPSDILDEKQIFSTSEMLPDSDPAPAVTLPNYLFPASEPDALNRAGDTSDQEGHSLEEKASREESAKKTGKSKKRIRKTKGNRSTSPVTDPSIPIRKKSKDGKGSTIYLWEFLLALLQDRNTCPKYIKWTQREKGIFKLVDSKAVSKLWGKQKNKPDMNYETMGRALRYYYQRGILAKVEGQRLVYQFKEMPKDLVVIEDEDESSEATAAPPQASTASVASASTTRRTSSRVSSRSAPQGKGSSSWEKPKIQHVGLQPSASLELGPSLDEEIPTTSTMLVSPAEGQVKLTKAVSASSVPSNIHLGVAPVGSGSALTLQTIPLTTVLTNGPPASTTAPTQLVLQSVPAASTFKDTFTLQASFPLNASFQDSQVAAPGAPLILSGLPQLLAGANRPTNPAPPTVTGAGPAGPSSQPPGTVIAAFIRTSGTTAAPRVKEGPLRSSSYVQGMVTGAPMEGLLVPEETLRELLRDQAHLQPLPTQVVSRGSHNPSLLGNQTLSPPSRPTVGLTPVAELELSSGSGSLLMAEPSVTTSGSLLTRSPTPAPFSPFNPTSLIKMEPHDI", "method_in_brief": "as §1"}, "ETV1": {"target": "ETV1 (Homo sapiens, UniProt P50549 1-477)", "sequence (P50549 whole entry)": "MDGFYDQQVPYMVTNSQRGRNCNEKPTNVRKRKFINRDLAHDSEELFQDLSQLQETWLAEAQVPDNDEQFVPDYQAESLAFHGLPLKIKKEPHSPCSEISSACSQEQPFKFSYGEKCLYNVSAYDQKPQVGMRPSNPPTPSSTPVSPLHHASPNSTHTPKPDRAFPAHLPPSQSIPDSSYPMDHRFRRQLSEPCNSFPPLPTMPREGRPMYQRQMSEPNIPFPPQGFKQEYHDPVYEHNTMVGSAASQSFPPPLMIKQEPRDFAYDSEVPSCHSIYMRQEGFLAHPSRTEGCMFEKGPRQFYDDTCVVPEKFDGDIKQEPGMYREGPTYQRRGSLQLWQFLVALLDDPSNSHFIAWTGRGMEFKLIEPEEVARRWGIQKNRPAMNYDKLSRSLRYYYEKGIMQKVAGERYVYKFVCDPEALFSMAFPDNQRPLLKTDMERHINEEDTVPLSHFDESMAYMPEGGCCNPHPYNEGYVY", "method_in_brief": "as §1"}, "ERF": {"target": "T6, ERF (Homo sapiens, UniProt P50548 1-548)", "T6 sequence": "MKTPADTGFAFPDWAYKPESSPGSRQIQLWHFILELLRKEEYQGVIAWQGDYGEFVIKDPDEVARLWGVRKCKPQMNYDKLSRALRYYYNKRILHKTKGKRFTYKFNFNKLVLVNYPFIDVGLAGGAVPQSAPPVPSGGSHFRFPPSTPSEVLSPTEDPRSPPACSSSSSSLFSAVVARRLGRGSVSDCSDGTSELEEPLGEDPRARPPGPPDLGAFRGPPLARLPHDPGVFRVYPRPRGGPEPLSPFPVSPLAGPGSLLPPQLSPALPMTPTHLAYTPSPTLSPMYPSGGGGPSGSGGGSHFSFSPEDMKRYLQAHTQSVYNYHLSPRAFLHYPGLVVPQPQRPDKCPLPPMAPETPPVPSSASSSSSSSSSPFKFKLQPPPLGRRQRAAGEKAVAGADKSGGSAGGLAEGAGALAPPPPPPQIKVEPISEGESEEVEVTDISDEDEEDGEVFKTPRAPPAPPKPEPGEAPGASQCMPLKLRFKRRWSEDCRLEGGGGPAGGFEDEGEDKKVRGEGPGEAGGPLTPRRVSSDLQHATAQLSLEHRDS", "method_in_brief": "as §1"}, "ETV3L": {"target": "T7, ETV3L (Homo sapiens, UniProt Q6ZN32 1-361)", "T7 sequence": "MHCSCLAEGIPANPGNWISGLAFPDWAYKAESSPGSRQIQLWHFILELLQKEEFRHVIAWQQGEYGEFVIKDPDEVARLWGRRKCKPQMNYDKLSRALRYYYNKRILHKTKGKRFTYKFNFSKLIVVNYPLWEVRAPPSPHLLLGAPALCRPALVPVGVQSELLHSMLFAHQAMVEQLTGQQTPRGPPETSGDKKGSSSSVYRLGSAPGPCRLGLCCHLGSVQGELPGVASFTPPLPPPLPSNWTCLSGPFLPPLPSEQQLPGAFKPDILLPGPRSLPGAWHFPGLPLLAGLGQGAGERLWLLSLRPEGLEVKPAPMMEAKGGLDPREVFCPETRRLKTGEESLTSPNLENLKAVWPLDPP", "method_in_brief": "as §1"}, "ETS2": {"target": "T8, ETS2 (Homo sapiens, UniProt P15036 1-469)", "T8 sequence": "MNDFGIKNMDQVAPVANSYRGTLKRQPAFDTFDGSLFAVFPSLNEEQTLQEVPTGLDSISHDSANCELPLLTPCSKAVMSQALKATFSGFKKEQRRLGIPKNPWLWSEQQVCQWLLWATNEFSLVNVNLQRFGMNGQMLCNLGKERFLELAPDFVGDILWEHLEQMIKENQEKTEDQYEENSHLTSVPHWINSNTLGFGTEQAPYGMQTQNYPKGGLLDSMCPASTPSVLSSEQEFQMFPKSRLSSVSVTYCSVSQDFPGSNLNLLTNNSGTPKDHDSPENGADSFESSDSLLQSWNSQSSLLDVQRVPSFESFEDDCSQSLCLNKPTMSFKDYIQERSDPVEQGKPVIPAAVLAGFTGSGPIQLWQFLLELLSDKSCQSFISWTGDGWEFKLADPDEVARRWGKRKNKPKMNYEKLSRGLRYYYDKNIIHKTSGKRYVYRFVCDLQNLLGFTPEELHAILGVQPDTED", "method_in_brief": "as §1"}, "SPDEF": {"target": "T9, SPDEF (Homo sapiens, UniProt O95238 1-335)", "T9 sequence": "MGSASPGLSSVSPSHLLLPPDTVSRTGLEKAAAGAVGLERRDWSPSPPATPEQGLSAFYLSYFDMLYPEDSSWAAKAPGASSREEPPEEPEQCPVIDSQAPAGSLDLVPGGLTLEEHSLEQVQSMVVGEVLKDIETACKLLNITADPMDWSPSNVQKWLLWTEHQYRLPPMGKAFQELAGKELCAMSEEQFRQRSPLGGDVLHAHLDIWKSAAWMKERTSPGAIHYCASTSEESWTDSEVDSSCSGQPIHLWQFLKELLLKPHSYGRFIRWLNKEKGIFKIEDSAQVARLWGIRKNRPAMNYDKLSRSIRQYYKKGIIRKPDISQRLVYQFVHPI", "method_in_brief": "as §1"}, "ETV6": {"target": "ETV6 (Homo sapiens, UniProt P41212 1-452)", "sequence (P41212 whole entry)": "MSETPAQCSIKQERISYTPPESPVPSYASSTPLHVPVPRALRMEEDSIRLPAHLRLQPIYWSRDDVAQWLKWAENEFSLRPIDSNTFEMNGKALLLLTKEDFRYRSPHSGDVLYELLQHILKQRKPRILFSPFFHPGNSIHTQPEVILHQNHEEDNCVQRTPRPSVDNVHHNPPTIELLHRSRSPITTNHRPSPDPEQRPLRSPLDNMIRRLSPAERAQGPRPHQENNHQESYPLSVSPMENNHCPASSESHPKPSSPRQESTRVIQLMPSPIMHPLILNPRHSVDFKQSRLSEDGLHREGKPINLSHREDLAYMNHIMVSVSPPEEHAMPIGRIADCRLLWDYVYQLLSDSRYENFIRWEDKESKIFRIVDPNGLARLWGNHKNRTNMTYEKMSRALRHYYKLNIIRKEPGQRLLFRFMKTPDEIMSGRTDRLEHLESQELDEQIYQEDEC", "method_in_brief": "as §1"}}, "data": [{"sequence": "CTATCA", "values": [{"measurement": "binding signal", "setting": "FLI1", "result": "1.1 fold enrichment (6-mer frequency, TF over GST control)"}, {"measurement": "binding signal", "setting": "ELK1", "result": "1.06 fold enrichment (6-mer frequency, TF over GST control)"}, {"measurement": "binding signal", "setting": "GABPA", "result": "1.1 fold enrichment (6-mer frequency, TF over GST control)"}, {"measurement": "binding signal", "setting": "ELF1", "result": "1.05 fold enrichment (6-mer frequency, TF over GST control)"}, {"measurement": "binding signal", "setting": "SPI1", "result": "1.01 fold enrichment (6-mer frequency, TF over GST control)"}, {"measurement": "binding signal", "setting": "SPIB", "result": "1.05 fold enrichment (6-mer frequency, TF over GST control)"}, {"measurement": "binding signal", "setting": "ELK3", "result": "1.11 fold enrichment (6-mer frequency, TF over GST control)"}, {"measurement": "binding signal", "setting": "FEV", "result": "1.02 fold enrichment (6-mer frequency, TF over GST control)"}, {"measurement": "binding signal", "setting": "ETV5", "result": "1.03 fold enrichment (6-mer frequency, TF over GST control)"}, {"measurement": "binding signal", "setting": "ELF4", "result": "1.15 fold enrichment (6-mer frequency, TF over GST control)"}, {"measurement": "binding signal", "setting": "ETV1", "result": "1 fold enrichment (6-mer frequency, TF over GST control)"}, {"measurement": "binding signal", "setting": "ERF", "result": "1.06 fold enrichment (6-mer frequency, TF over GST control)"}, {"measurement": "binding signal", "setting": "ETV3L", "result": "1.09 fold enrichment (6-mer frequency, TF over GST control)"}, {"measurement": "binding signal", "setting": "ETS2", "result": "1.04 fold enrichment (6-mer frequency, TF over GST control)"}, {"measurement": "binding signal", "setting": "SPDEF", "result": "1.07 fold enrichment (6-mer frequency, TF over GST control)"}, {"measurement": "binding signal", "setting": "ETV6", "result": "1.03 fold enrichment (6-mer frequency, TF over GST control)"}]}]}
